Test results reported in PubChem BioAssay (NCI).
The panel holds about 83,000 compounds, 20% with a hit somewhere; the sample as a whole holds those more often.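 The test compound was applied at a single concentration to cells in 96-well plates for 48 hours, and percent growth was recorded.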 Unmarked numbers belong to inactive results. The source made the active and inactive calls. The calls were made as follows: active = growth percent below 10; inactive = the rest.

Tests used:
Experiment in all cases: NCI-60 one-dose screen, 48 h (100 = growth as untreated, 0 = no growth, -100 = all killed)
Details in all cases: 10 µM unless noted
SR leukemia = system: SR leukemia
RPMI-8226 leukemia = system: RPMI-8226 leukemia
OVCAR-8 ovarian = system: OVCAR-8 ovarian
OVCAR-5 ovarian = system: OVCAR-5 ovarian
OVCAR-4 ovarian = system: OVCAR-4 ovarian
SK-OV-3 ovarian = system: SK-OV-3 ovarian
IGROV1 ovarian = system: IGROV1 ovarian
OVCAR-3 ovarian = system: OVCAR-3 ovarian
HS 578T breast = system: HS 578T breast
NCI/ADR-RES ovarian = system: NCI/ADR-RES ovarian
T-47D breast = system: T-47D breast
BT-549 breast = system: BT-549 breast
MDA-MB-435 melanoma = system: MDA-MB-435 melanoma
SW-620 colon = system: SW-620 colon
MCF7 breast = system: MCF7 breast
HCT-116 colon = system: HCT-116 colon
HCC-2998 colon = system: HCC-2998 colon
KM12 colon = system: KM12 colon

| SMILES | growth (SR leukemia) | growth (RPMI-8226 leukemia) | growth (OVCAR-8 ovarian) | growth (OVCAR-5 ovarian) | growth (OVCAR-4 ovarian) | growth (SK-OV-3 ovarian) | growth (IGROV1 ovarian) | growth (OVCAR-3 ovarian) | growth (HS 578T breast) | growth (NCI/ADR-RES ovarian) | growth (T-47D breast) | growth (BT-549 breast) | growth (MDA-MB-435 melanoma) | growth (SW-620 colon) | growth (MCF7 breast) | growth (HCT-116 colon) | growth (HCC-2998 colon) | growth (KM12 colon) |
| --- | --- | --- | --- | --- | --- | --- | --- | --- | --- | --- | --- | --- | --- | --- | --- | --- | --- | --- |
| CCCCCCCCCCC(CN(CC)CC)C(O)c1ccccc1 (stereo not drawn) | -17.6% (active) | 9.59% (active) | 53.6% | 49.7% | 47.5% | 54.9% | 40.7% | 37.7% | 45% | 33.6% | 3.27% (active) | 61.7% | -25.1% (active) | 32.1% | 1.87% (active) | 20.7% | -19.4% (active) | 8.29% (active) |
| O=S(=O)(Nc1cc(Cl)ccc1Cl)c1ccc(-c2cnc(C3CC3)o2)cc1 | 16.5% | 31% | 56.2% | 72.1% | 52.5% | 52% | 39.3% | 5.34% (active) | -2.43% (active) | 26% | 28.7% | 40.5% | -12% (active) | 21% | 12.9% | 21.5% | 67.4% | 24% |
| OB1OCc2cc(/C=C/c3cccc(C(F)(F)F)c3)ccc21 | -1.55% (active) | 15.7% | 10.8% | 37.6% | -12.9% (active) | 15.9% | 16.8% | -27.3% (active) | 23.3% | 15.2% | 20.4% | 8.09% (active) | 20.8% | 15.5% | 21.8% | 0.518% (active) | 32.5% | 14.6% |
| O=C(Nc1nc2cc(C(=O)N3CCN(C(c4ccccc4)c4ccccc4)CC3)ccc2o1)c1ccc(NC2CCCCC2)c([N+](=O)[O-])c1 | 49.1% | 40.1% | 37.8% | 72.5% | 38.8% | 73.8% | 51.1% | 52.8% | 76% | 35.3% | 44.3% | 83.4% | 64.9% |  | 50.2% | 40.9% | 62.2% | 51.4% |
| CCCNc1nc2ccccc2c2c1S(=O)(=O)c1ccc(Cl)cc1C2=O | 8.34% (active) | -10.2% (active) | 3.78% (active) | 8% (active) | 13.1% | 32.2% | 24.6% | -17% (active) | 7.32% (active) | 8.31% (active) | -1.34% (active) | 23% | 12.2% | -4.27% (active) | 8.27% (active) | 5.94% (active) | 16.2% | 17.1% |
| COc1ccc(Nc2nnc(-c3ccc(OC)c(OC)c3)o2)cc1 | 86.6% | 92.1% | 90.9% | 100% | 89.2% | 98% | 78.7% | 91.4% | 94.2% | 89.2% | 79.1% | 61.8% | 109% | 97.7% | 90.9% | 77.8% | 120% | 85.1% |
| COc1ccc(C(=O)/C=C/c2c(C(F)(F)F)nc3ccccn23)cc1OC | -9.91% (active) | 6.41% (active) | 10.9% | 9.01% (active) | 5.92% (active) | 17.3% | 17.3% | -51.3% (active) | 4.59% (active) | -22.7% (active) | -10.7% (active) | 4.31% (active) | 10.4% | -4.44% (active) | 8.07% (active) | -34.1% (active) | -9.15% (active) | 3.34% (active) |
| COc1ccc(C2=C(Nc3ccc(C(=O)Nc4ccccc4)cc3)C(=O)N(C)C2=O)cc1 | 66.6% | 82.1% | 91.5% | 100% | 97.4% | 74.9% | 97.7% | 109% | 110% | 87% | 68.8% | 115% | 106% | 106% | 102% | 107% | 98.5% | 91.6% |
| C=C1C(=O)O[C@H]2[C@H]1CC/C(COC(=O)/C=C\C(=O)NCc1ccc(Cn3c(=O)sn(CCI)c3=O)cc1)=C\CC[C@@]1(C)O[C@@H]21 | 2.49% (active) | 22.4% | 58.3% | 77.7% | 48.3% | 133% | 3.61% (active) | 10.4% | 89.3% | 98% | 57.6% | 71.9% | 44.9% | 8.21% (active) | 24.8% | 19% | 83.9% | 97.4% |
| CCCCCCCCCCCCCCCCOCCCOP(=O)(O)C1CCCN(O)C1=O (stereo not drawn) | 7.77% (active) | 10.9% | 23.8% | 20% | 16.5% | 34.4% | -2.28% (active) | 17.3% | 83.1% | 8.85% (active) | 43.2% | 32.2% | 14.3% | 20.9% | 18.5% | 14.5% | 3.73% (active) | 7.79% (active) |
| O=S(=O)(c1ccccc1)n1cc2c(c1)-c1nc(Nc3ncccn3)sc1CC2 | 74.6% | 71.3% | 65% | 95.8% | -27.9% (active) | 66% | 70.4% | 40.3% | 22.4% | 53% | 53% | 63.8% | 61.5% | 65.1% | 49.5% | 23.1% | 85% | 82.8% |
| O=C(/C=C/c1ccccc1)Nc1ncc(Cc2ccccc2Cl)s1 | 17.9% | 25.4% | 39.5% | 44% | 70.2% | 44.4% | 31.5% | -24.2% (active) | 28.2% | 9.49% (active) | 21.1% | 55.2% | -44.4% (active) |  | 18.9% | 16% | 35.4% | 14% |
| C=C1C(=O)O[C@H]2[C@H]1CC/C(COC(=O)C(=O)c1cn(C)c3ccc(Cl)cc13)=C\CC[C@@]1(C)O[C@@H]21 | 2.71% (active) | -33.7% (active) | -23.9% (active) | -47.6% (active) | -61.2% (active) | -35.4% (active) | -72.1% (active) | -86.3% (active) | -16.9% (active) | -3.58% (active) | -55.6% (active) | -74.5% (active) | -81.3% (active) | -69.1% (active) | -54.3% (active) | -96.4% (active) | -80.3% (active) | -49.7% (active) |
| O=S(=O)(Nc1ccc(F)cc1F)c1ccc(-c2cnc(C3CC3)o2)cc1 | 10.9% | 18.1% | 38.4% | 51.8% | 46.8% | 45.6% | 32.6% | 13.4% | 27.4% | 19.4% | 31.9% | 17.2% | -33.8% (active) | 23.7% | 20.3% | 21.2% | 54.9% | 30.1% |
| CCN(CC)CCn1c2ccc(O)cc2c2sc3cc(O)ccc3c(=O)c21 | 5.78% (active) | 28.3% | 31.4% | 54% | 46.6% | 48.7% | 15.4% | 41% | 64.5% | 61.1% | 50.4% | 62.1% | 40.5% |  | 8.08% (active) | 12.1% | 42.3% | 29.4% |
| Clc1cccc(Nc2ncnc3ccc(-c4cnc5[nH]ccc5c4)cc23)c1 | 60% | 60% | 68.2% | 78.7% | 85% | 71.1% | 25.1% | 64.6% | 81.4% | 77% | 28.3% | 77.4% | 88.3% | 107% | 48.3% | 75.1% | 95% | 72.6% |
| COc1ccc(Nc2ncc(Br)c(NCCCNC(=O)C3CCCC3)n2)cc1 | 47% | 49.3% | 36.7% | 54.6% | 56.7% | 30.6% | 14.1% | 46.6% | 29.2% | 51.5% | 77.5% | 40.4% | 63% | 41.2% | 41.8% | 23.6% | 69.7% | 23% |
